Screening results (PubChem BioAssay)
D1 ag: activates the human D1 dopamine receptor; P21728; HEK293 T-REx D1 cells, calcium flux, agonist mode; activation, % at 2 µM; hit rate 1% among 360,000; AID 504660; in the data active = activation above about 30%
Target sequence (P21728 whole entry, looked up): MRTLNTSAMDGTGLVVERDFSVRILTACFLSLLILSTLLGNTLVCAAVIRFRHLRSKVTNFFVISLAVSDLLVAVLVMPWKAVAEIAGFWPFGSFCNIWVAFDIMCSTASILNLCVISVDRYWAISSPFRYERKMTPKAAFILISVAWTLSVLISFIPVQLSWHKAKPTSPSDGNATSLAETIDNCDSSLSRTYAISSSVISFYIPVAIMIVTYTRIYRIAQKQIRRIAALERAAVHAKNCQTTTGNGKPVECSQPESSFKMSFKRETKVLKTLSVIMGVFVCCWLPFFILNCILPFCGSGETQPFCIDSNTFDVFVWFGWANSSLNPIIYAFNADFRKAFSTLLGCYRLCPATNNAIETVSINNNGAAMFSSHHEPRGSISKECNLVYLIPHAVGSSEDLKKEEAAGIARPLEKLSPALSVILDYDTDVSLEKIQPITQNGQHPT
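Agonism was scored from calcium flux recorded over 180 s (1 read/s) after pintool compound addition, following a 10-cycle baseline. Cells were inducible force-coupled HEK293 TREx D1, plated overnight at 30 C and loaded with no-wash calcium dye.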
DRD3 agonist: agonists of human D3 dopamine receptor | max activation, % | P35462 | D3R DiscoveRx beta-arrestin cells, luminescence, 90 min | hit rate 0.58% among 410,000; in the data active = max activation above about 30%
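Cells at 1500/well, incubated overnight, then treated with pinned compounds (dopamine as control) for 90 min at 37 degrees C. DiscoveRx reagent added for 30 - 60 minutes at room temperature; luminescence read.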
D3 antag: blocks the human D3 dopamine receptor. hit rate 2.5% among 360,000. max response, negative = inhibition, %. AID 652054. D3R cells, DiscoveRx beta-arrestin luminescence, antagonist mode; active compounds read low; in the data active = max response below about -50%; inconclusive = no clear call, values can overlap the other calls
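Cells expressing the human receptor were seeded at 1500 cells/well, incubated overnight at 37 degrees C in 5% CO2, then exposed to library compounds with dopamine controls for 90 minutes at 37 degrees C before luminescent detection.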
D1 antagonist: human D1 dopamine receptor antagonism. activity change, negative = inhibition, % at 10 µM. HEK293 TREx D1 cells, calcium flux, dopamine EC80; active compounds read low. hit rate 3.2% among 360,000. AID 504652. P21728; in the data active = activity change below about -30%
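Tetracycline-induced HEK293 T-REx cells with force-coupled D1 receptor were loaded with a no-wash calcium dye. Compound was added after a 10 s baseline and read kinetically for 180 s; EC80 dopamine was then added and calcium flux followed another 180 s.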
D1 PAM: potentiators of human D1 dopamine receptor | HEK293 TREx D1 cells, calcium flux, dopamine EC20 potentiation | AID 504651 | hit rate 0.036% among 360,000 | potentiation, % at 10 µM | P21728; in the data active = potentiation above about 30%
BCR signal inh: inhibitors of chronic active B-cell receptor signaling. ABC-DLBCL IkBa-CBG/CBR reporter, luminescence ratio, 4 h. Potency, µM (doses to about 46.1 µM), hits mostly inhibitors. hit rate 0.05% among 340,000. AID 493014; active = well fitted inhibition curve with a large enough effect in the signal ratio, with a control signal flat, not every such curve was filed as active; inconclusive = small, poorly fitted or top-dose-only effect, or effect the other way, or a change in a side signal; the % refers to the signal ratio
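TMD8 human ABC-DLBCL cells with doxycycline-inducible IκBα–green luciferase fusion and unfused red luciferase, in 0.5% FBS medium; compounds up to 46 uM, 4 h at 37C. Green/red luminescence ratio, filter-overlap corrected, fitted to concentration-response curves.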
Numbers stand for hits; - = inactive; ? = inconclusive; . = no result shown. Compounds with a hit are over-represented: about 6% of the library has one in this group of screens.

SMILES	D1 ag	DRD3 agonist	D3 antag	D1 antagonist	D1 PAM	BCR signal inh
COc1ccc(C)cc1NC(=O)Nc1ccc2c(c1)CCC2	-	-	?	-44	-	?
CCOC(=O)C1CCCN(CC(=O)Nc2cc(C)cc(C)c2)C1 (configuration not stated)	-	-	-	-40	-	-
O=S(=O)(NNC(=S)NCC1CCCO1)c1cc(Cl)ccc1Cl (configuration not stated)	-	-	-	-39	-	-
O=C(CCn1c(=O)c2ccccc2n(Cc2cccc(Cl)c2)c1=O)NCCc1ccccc1	-	-	.	-	-	.
CN1CCN(C(=O)c2cc3sccc3n2CC(=O)c2ccccc2)CC1	-	-	-61.8	-	-	-
Cc1cc(Br)cn2c(Cc3ccsc3)c(-c3ccc(Cl)cc3)nc12	.	-	-	.	.	.
O=C(Nc1ccccc1C(=O)Nc1ccccn1)c1ccccc1F	-	-	-	-	-	?
Cc1oc(C)c2c(=O)ccc3c(c12)OC(N)=C(C#N)C3c1ccc(F)cc1 (configuration not stated)	37	-	-	-	-	?
COc1cc2oc(=O)ccc2cc1-c1c(OC)ccc2ccc(=O)oc12	.	-	-	.	.	-
CCN(CC)CCCNC(=S)N1CCN(c2nc3ccccc3n2CC)CC1	-	-	?	-35	-	-
CC1(C)N=C(N)N=C(N)N1c1cccc(C#N)c1	.	-	-	.	.	.
CCOc1ccc(N2CC(NC(=O)c3ccc(S(=O)(=O)N4CCCC4)cc3)CC2=O)cc1 (configuration not stated)	-	-	.	.	-	-
Cc1ccc(-n2c3c(c(=O)[nH]c2=O)C(NC(=O)c2ccccc2C)(C(F)(F)F)C(=O)N3)cc1 (configuration not stated)	-	-	.	-	-	.
COc1ccc(Cl)cc1NC(=O)c1ccccc1C	-	-	-	-44	-	-
Cc1nc2ccc([N+](=O)[O-])cc2c(=O)n1Cc1ccc(Cl)cc1	-	-	-	-	-	-
c1ccc(-c2cncnc2)cc1	-	-	-	-31.8	-	-
CCCCn1c(=O)n(CC2CCC(C(=O)NCCCOC)CC2)c(=O)c2sccc21 (configuration not stated)	-	-	.	-	-	.
COc1cc(/C=N/NC(=O)c2ccccn2)ccc1OC(=O)c1ccc(Br)cc1	-	37	-	-	-	-
Fc1cccc(NC(=S)NCCc2ccccc2)c1	-	-	-	-38	-	?
COc1ccc(C(=O)Nc2nnc(S(=O)(=O)N(C)c3ccc(Cl)cc3)s2)cc1OC	-	-	.	-	-	.
COc1ccc(F)cc1S(=O)(=O)N1CCCN(S(=O)(=O)c2cc(F)ccc2OC)CC1	-	-	-	-30	-	-
COc1cccc(-c2csc(N3CCN(C(=S)Nc4ccccc4C)CC3)n2)c1	-	-	-	-33	-	-
C/C(=N\NC(=S)NCCc1ccccc1)c1ccc(Cl)cc1Cl	-	-	?	-	-	-
Cn1cc(S(=O)(=O)N2CCCC2)cc1C(=O)Nc1ccc(C(F)(F)F)cc1	33	-	.	-	-	.
CCCc1nnc(NC(=O)Cn2c(=O)oc3cc(Br)ccc32)s1	61.8	-	-	-	-	-
SMILES	D1 ag	DRD3 agonist	D3 antag	D1 antagonist	D1 PAM	BCR signal inh
Cc1ccc(Nc2nc(N)nc(CN3CCc4ccccc4C3)n2)cc1	-	-	-64.3	-36.7	-	-
Nc1nc(-c2ccc(Br)cc2)cs1	-	-	?	-	-	-
COc1cc(/C=C/c2nc(C#N)c(N3CCCCC3)o2)cc(OC)c1OC	-	-	.	-	-	.
CNc1sc(C(=O)c2ccccc2F)c(N)c1-c1nc2ccccc2s1	-	-	-53	-	-	?
O/C(=C\c1ccc2ccccc2n1)c1ccncc1	45	-	-	-	-	?
COc1ccc(C(=O)C(CN2CCOCC2)c2ccccc2)cc1 (configuration not stated)	-	-	-	-	-	-
Cn1c(C(=O)O)cc2cc(Oc3ccccc3)ccc21	-	-	-	-	-	-
COCCN(C(=S)Nc1ccccc1OC)C1CCN(C(C)=O)CC1	-	-	-	-35	-	-
C=CCN(CC=C)Cc1cc(=O)oc2cc(C)c(C)cc12	.	-	-	.	.	.
Cc1ccc(C(=O)NCCc2ccncc2)cc1	-	-	-	-36.2	-	-
O=C(CSc1nc(C2CCCCC2)nc2ccccc12)NCc1ccc2c(c1)OCO2	-	-	-	-46	-	-
O=[N+]([O-])c1cccc(-c2csc(Nc3ccccc3)n2)c1	-	-	-	-30	-	?
O=C1/C(=C/c2cccs2)Sc2ccccc21	-	-	-	-93	-	?
CCOC(=O)C1(CC2CC2)CCN(Cc2cn(C)c3ccccc23)CC1	-	-	?	-	-	?
O=S(=O)(c1ccc(Br)cc1)N1CCCN(Cc2cccc(F)c2)CC1	-	-	-	-	-	?
COc1cc(C)ccc1OCCOCCN(C)Cc1ccccc1	-	-	?	-	-	-
Cc1cccc(C(=O)NNC(=O)C2CCCCC2)c1O	.	-	-	.	.	.
CC(C)CCN(C(=O)c1ccncc1)c1c(N)n(Cc2ccccc2)c(=O)[nH]c1=O	-	-	-	-	-	-
CC(CCc1ccccc1)NCc1ccncc1 (configuration not stated)	-	78	-	-	-	?
CCOc1ccc(CCNC(=O)c2ccc(CS(=O)(=O)c3ccccc3C)o2)cc1OCC	-	-	.	-	-	.
Cc1ccc(-n2c(=S)[nH]c3[nH]ncc3c2=O)cc1	-	-	-	-31	-	-
CCC(=O)N1CCC(C)(C(=O)Nc2nccc3ccccc23)C1 (configuration not stated)	.	-	-	.	.	.
Cc1ccccc1NS(=O)(=O)c1ccc(OCC(=O)N2CCCCC2)cc1	-	32.3	-	-	-	-
Cc1ccc2nc(C)c(C(=O)N/N=C/c3ccc(N4CCOCC4)cc3)cc2c1	-	30.8	-	-	-	-
COC(=O)[C@@]12C[C@@H](CC(=O)N3CCN(C(=O)c4ccco4)CC3)C(=O)N(Cc3ccc4c(c3)OCO4)C1=CCC(C)(C)C2	.	-	-	.	.	.
Cc1cc2c3ccccc3ncn2n1	-	-	-	-39	-	-
CCSc1nnc(NC(=O)C(NC(=O)c2ccc(Cl)cc2)C(C)C)s1 (configuration not stated)	-	-	-61	-	-	-
